Assay outcomes deposited in PubChem by National Center for Advancing Translational Sciences (NCATS).
p53ts 39C kill: cytotoxicity in p53ts cells at nonpermissive temperature; H1299-p53A138V viability at 39C, ATP luminescence, 24 h; 130,000 tested, 1.5% active; Potency, µM (titrated, usually from 46.1 µM), inactives show top-dose activity change, negative = cell killing, actives largely listed as cytotoxic; AID 902; also: nearly all actives have a fitted effect of over 55% in size
HPGD block: blocks human HPGD enzyme activity. Potency, µM, inactives show top-dose activity change, negative = inhibition, usual class: inhibitors. 150,000 tested, 4.3% active. purified HPGD, NADH fluorescence kinetic, PGE2 substrate. P15428; active = well fitted inhibition curve with a large enough effect, not every such curve was filed as active; inconclusive = small, poorly fitted or top-dose-only effect, or another doubt; inactive = no such curve, though single readings can be large or run the other way
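20 nM HPGD preincubated 15 min at room temperature with compound in 50 mM Tris-HCl pH 8, 0.01% Tween 20. Started with 1 mM NAD+ and 30 uM prostaglandin E2; NADH fluorescence (360/450 nm) read 5 times over 30-s intervals, last minus first.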
12-hLO inh: inhibitors of human 12-lipoxygenase (ALOX12); P18054; purified 12-hLO, xylenol orange hydroperoxide absorbance; Potency, µM (highest dose often 57.1 µM), for inactives: at the highest dose activity change, negative = inhibition, hits mostly inhibitors; 150,000 tested, 0.12% active; also: nearly all actives have a fitted effect of over 55% in size
Target sequence (P18054 whole entry, looked up): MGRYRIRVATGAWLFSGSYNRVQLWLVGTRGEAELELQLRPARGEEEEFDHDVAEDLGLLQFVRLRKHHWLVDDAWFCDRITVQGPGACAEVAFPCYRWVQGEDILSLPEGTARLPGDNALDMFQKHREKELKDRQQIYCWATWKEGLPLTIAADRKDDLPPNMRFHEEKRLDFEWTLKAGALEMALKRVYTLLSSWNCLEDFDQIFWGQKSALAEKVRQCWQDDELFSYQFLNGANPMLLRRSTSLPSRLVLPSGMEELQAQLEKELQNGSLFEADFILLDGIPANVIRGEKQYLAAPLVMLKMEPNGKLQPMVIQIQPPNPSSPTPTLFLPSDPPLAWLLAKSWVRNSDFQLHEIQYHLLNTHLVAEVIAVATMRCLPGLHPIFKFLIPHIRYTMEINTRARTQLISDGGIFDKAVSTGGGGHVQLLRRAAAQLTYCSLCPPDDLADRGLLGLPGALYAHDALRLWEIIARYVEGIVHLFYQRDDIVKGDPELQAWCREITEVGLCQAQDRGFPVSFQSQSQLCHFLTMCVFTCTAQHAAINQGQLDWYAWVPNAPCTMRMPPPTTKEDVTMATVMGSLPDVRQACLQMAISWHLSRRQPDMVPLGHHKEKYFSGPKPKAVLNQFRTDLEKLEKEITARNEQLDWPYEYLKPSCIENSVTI
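Xylenol orange chromogenic assay: hydroperoxide from 12hLO oxidises Fe(II), giving red-shifted Fe(III)-XO absorbance. Conditions: 150 nM enzyme, 40 uM arachidonic acid, 25 mM Hepes pH 7.0, 0.01% Triton X-100, 30 min, room temperature.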
p53ts 32C kill: kills p53ts cells at the permissive temperature. H1299-p53A138V at 32C, ATP luminescence viability, 24 h. Potency, µM (highest dose often 46.1 µM), without a hit: at the top dose activity change, negative = cytotoxicity, most hits filed as cytotoxic. 130,000 tested, 0.93% active. AID 924;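 also: 0% = DMSO and -100% = full killing by reference compound; nearly all actives have a fitted effect of over 55% in size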
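ATP-content luminescence (ATPlite) read-out after 24 h compound exposure at 32C in H1299-p53A138V cells (600/well). Tested up to 46 uM. Normalized to DMSO (0%) and 100 uM tamoxifen (100% killing); Hill-fit AC50.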
The depositor's hits bear a star; ? = inconclusive; . = no result given; [ ] = another dose, or the depositor's remark. Hits are enriched below; roughly 4.4% of the tested compounds scored in any of these assays. Unless noted, calls follow the shape of the dose curve; as a rule, active = well fitted curve in the direction sought with a large enough effect; inconclusive = small, poorly fitted or top-dose-only effect, or another doubt; inactive = no such curve, though single readings can be large; an effect the other way counts as inactive or inconclusive. Unless noted, % is scaled to controls: 0 for no effect and ±100 for the full control effect; potency is read from the fitted curve at half-maximal effect.

SMILES	p53ts 39C kill	HPGD block	12-hLO inh	p53ts 32C kill
CCOc1ccc(-c2csc(N)c2C(=O)OC)cc1	.	14µM*	-12%	.
COc1ccc(C(=O)/C=C/c2cn(CC(O)CN(CC(C)C)CC(C)C)c3ccccc23)cc1 (stereo unspecified)	-14%	.	.	-6%
CCOc1ccc(NC(=O)Cn2c(=O)n(-c3cccc(OC)c3)c(=O)c3c4c(sc32)CCCC4)cc1	15%	.	.	8%
Cc1ccc(C(=O)OCn2ncc(Cl)c(Cl)c2=O)cc1	.	28µM*	-9%	.
Cc1cc(C)c(CSc2nnc(C)n3c2cc2occc23)c(C)c1	20µM*	.	.	-20%
O=C(CN1C(=O)c2cccnc2Oc2ccc(Cl)cc21)Nc1cccc(C(F)(F)F)c1	.	.	.	28%
COc1cc2c(cc1OC)CN(c1ccc(-c3ccccc3OC)nn1)CC2	93%	35µM*	-5%	37%
O=C(Nc1noc2ccccc12)c1ccc(F)cc1	?	.	.	10µM*
O=C(CN1C(=O)CCSc2ccccc21)Nc1ccc(C(F)(F)F)cc1	?	.	.	3%
COc1ccc(-n2nc(C(=O)NCC(=O)N3CCN(c4ccccn4)CC3)c3ccccc3c2=O)cc1	13µM*	?	-9%	13µM*
CC(C)(C)OC(=O)N1CCC(C(=O)N2CCCCCC2)CC1	4%	14µM*	1%	13%
c1ccc(-c2nnc(CSc3nnc(-c4cccs4)o3)o2)cc1	-4%	16µM*	3%	11%
C[C@H](C(=O)c1ccccc1)C(c1ccccc1)N1CCOCC1 (stereo partly specified)	.	-29%	.	.
Cc1onc(-c2c(Cl)cccc2Cl)c1C(=O)N[C@H]1C(=O)N2[C@H]1SC(C)(C)[C@H]2C(=O)O	22%[20.6 µM]	10µM*	-3%[25.6 µM]	3%[20.6 µM]
Cc1cc(C)n(Cc2n[nH]c(=S)n2Cc2ccccc2)n1	.	0%	2%	.
CC1=C(SCCC#N)S/C(=C2\SC(C)=C(SCCC#N)S2)S1	-3%	18µM*	?	1%
COc1ccc(CNC(=O)c2cc(-c3ccc(Br)s3)nc3ccccc23)cc1	10µM*	.	.	-6%
Cc1ccc(CSc2nc3cccnc3n2Cc2ccc(C(=O)NC3CCCCC3)cc2)cc1	.	.	.	11µM*
CCOC(=O)c1c(-c2ccc(C)o2)csc1NC(=O)CSc1nnnn1-c1ccccc1	-3%	11µM*	?	-5%
COc1ccccc1C(=O)NCc1ccncc1	-8%	-4%	-3%	4%
O=C(CSc1nc2ccc(S(=O)(=O)N3CCOCC3)cc2[nH]1)N1CCOCC1	9%	3.5µM*	0%	2%
CCn1c(C(=O)N2CCCC(C(=O)N3CCN(c4ccccc4)CC3)C2)cc2sccc21 (stereo unspecified)	-11%	.	.	-8%
C[Se]CCC(N)C(=O)O (stereo unspecified)	.	-15%	-12%[0.00818 µM]	.
CCCc1cc(=O)[nH]c(SCc2nc3ccccc3s2)n1	.	?	-1%	.
CCn1c(/C(C#N)=C/c2ccccc2Cl)nc2ccccc21	?	.	.	-21%
SMILES	p53ts 39C kill	HPGD block	12-hLO inh	p53ts 32C kill
Cc1nc2ccc(S(=O)(=O)N(CC(=O)Nc3cccc(C)c3C)Cc3ccccc3)cc2s1	?	.	.	-2%
CCCN1CCC(=NNC(=O)CSc2cc(C)c(Br)cc2C)CC1	.	14µM*	1%	.
COC(=O)C1=C(C(=O)OC)[C@@H]2Nc3ccccc3[C@@]23C[C@@H](C(=O)OC)N(S(=O)(=O)c2ccc(Br)cc2)C3=N1	.	-7%	-5%[11.4 µM]	.
Cc1ccc(C(=O)Cn2c3c(sc2=N)CCCC3)cc1	1.6µM*	-19%	-19%	2µM*
CS(=O)(=O)N(CC(=O)NCCSC1CCCCC1)c1ccc2c(c1)OCO2	9%	-9%	-3%	6%
Cc1ccc(C)c(NC(=O)CSc2cn(CC(=O)N3CCCC3)c3ccccc23)c1	-11%	.	.	1%
Cn1nccc1/C=C(/C#N)S(=O)(=O)c1ccccc1	17%	-1%	2%	15%
CCc1nnc(NC(=O)Nc2ccccc2OC)s1	-6%	1%	-3%	13%
CN1/C(=C\C(=O)CSc2nnc(NCc3ccccc3)s2)C(C)(C)c2ccccc21	.	-21%	0%	.
Cc1ccc(NC(=O)C2CCN(S(=O)(=O)c3c(C)noc3C)CC2)cc1	15%	.	.	10%
Cc1c(C#N)c(N=CN(C)C)c(C(=O)c2ccc(Br)cc2)n1-c1ccc(Cl)cc1	.	-17%	5%	.
CCCCN(C)CC(O)Cn1cc(/C=C/C(=O)c2ccc(C)cc2)c2ccccc21 (stereo unspecified)	16µM*	.	.	?
COc1ccccc1C(=O)NCc1ccc(-c2nc3ccccc3s2)cc1	.	18µM*	-3%	.
COc1ccc2nc(SCC(=O)Nc3ccc(S(=O)(=O)Nc4nccc(C)n4)cc3)[nH]c2c1	.	28µM*	-4%	.
CCOC(=O)C1CCN(c2c(NCc3ccc(C(=O)NC4CCCC4)cc3)c(=O)c2=O)CC1	.	2µM*	-3%	.
COc1ccc(C(=O)NCc2ccc(Cl)c(Cl)c2)cc1OC	.	-13%	-6%	.
COc1cc2oc(-c3ccccc3)cc(=O)c2cc1OC	-15%	?	-8%	-16%
Cc1ccsc1/C=N/NC(=O)c1ccccn1	.	-11%	2%	.
CCN1CCN(c2nc3c(S(=O)(=O)c4ccc(Br)cc4)nnn3c3ccsc23)CC1	8%	.	.	5%
Fc1ccc(Nc2ccnc(-c3ccccc3C(F)(F)F)n2)cc1	-17%	.	.	-11%
CCOC(=O)C1CCCN(C(=O)c2cnn3c(C(F)(F)F)cc(-c4ccccc4)nc23)C1 (stereo unspecified)	4%	25µM*	-6%	17%
Cc1ccccc1Cn1cc(CCC(=O)NC(C)c2ccccc2)c2ccccc21 (stereo unspecified)	-10%	.	.	-4%
Cn1cccc1C(=O)N1CCC2(CCN(Cc3ccccc3)CC2)CC1	-6%	-1%	-1%	-4%
CC1CN(C(=O)CN2C(=O)c3ccccc3S2(=O)=O)CC(C)O1 (stereo unspecified)	-2%	-3%	3%	-10%
S=C1NCCc2ccccc2C1c1ccccc1 (stereo unspecified)	71%	40µM*	28µM*	-9%
SMILES	p53ts 39C kill	HPGD block	12-hLO inh	p53ts 32C kill
O=C(Nc1cccc(C(=O)N2CCN(c3ccc(Cl)cc3)CC2)c1)c1nsc2ccccc12	?	.	.	-18%
COCCCNC(=O)c1ccc(-n2nc(C(F)(F)F)cc2-c2cccs2)cc1	.	14µM*	1%	.
COC(=O)c1ccc(NC(=O)N2CCN(Cc3cc(=O)n4nc(-c5ccc(C)cc5)sc4n3)CC2)cc1	-8%	.	.	-1%
O=C(CSc1n[nH]c(-c2ccco2)n1)N1c2ccccc2Sc2ccccc21	7%	13µM*	-21%	-1%
O=C(Nc1ccccc1)c1ccc2nc(-c3ccco3)c(-c3ccco3)nc2c1	-3%	5µM*	-29%	-4%
O=C(COc1ccccc1)NCC(c1ccc(Cl)cc1)N1CCCCC1 (stereo unspecified)	14%	.	.	-5%
Cc1ccc(NC(=O)c2ccc(Cl)c(N3C(=O)C=CC3=O)c2)cc1	.	3.5µM*	?	.
